Rows were chosen to be rich in hits. Some 17% of all compounds tested hit in one or more screens of this group.
TGFb inhibitor: qHTS for Inhibitors of TGF-b; 410,000 compounds, 1.2% hits; Potency, µM (doses to about 46.1 µM), actives largely listed as inhibitors; HepG2 CAGA-GFP TGF-b/SMAD3 reporter, GFP fluorescence, 18 h; TGF-beta stimulated, 500 pg/mL final; note: nearly all actives have a fitted effect of over 65% in size
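Smad-responsive CAGA-GFP expression was quantified in HEPG2 cells exposed to compounds and 500 pg/mL final TGF-beta for 18 h at 37 degrees C; unstimulated wells defined full inhibition.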
HepG2 tox: qHTS for Inhibitors of TGF-b: Cytotox Counterscreen. HepG2 CAGA-GFP viability, ATP luminescence, 18 h. AID 588856, 2011. 410,000 compounds, 0.76% hits. Potency, µM (doses to about 46.1 µM), hits mostly cytotoxic
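CellTiter-Glo luminescence gave cytotoxicity after 18 hours at 37 degrees C. The cells were HepG2 CAGA-GFP in 1% FBS DMEM, stimulated with 500 pg/mL TGF-beta after compound addition. %Activity was normalised to no-cell wells (complete cell-killing) and DMSO (no toxicity), and curves were fitted and classified.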
HT1080 IDH1KD tx: qHTS for induction of synthetic lethality in tumor cells producing 2HG: qHTS for the HT-1080-IDH1KD cell line; Potency, µM (series often up to 46.1 µM), hits mostly cytotoxic; HT-1080 IDH1 knockdown viability, ATP luminescence, 48 h; 360,000 compounds, 2% hits
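Luminescent ATP read-out (CellTiter-Glo, 10 min at room temperature) after 48 h compound exposure at 37 °C gave viability of IDH1-knockdown HT-1080 cells. Activity was normalised to DMSO and cell-free wells, then fitted as concentration-response curves.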
TDP1 cell CPT: qHTS for Inhibitors of human tyrosyl-DNA phosphodiesterase 1 (TDP1): qHTS in cells in presence of CPT; 420,000 compounds, 12% hits; chicken DT40 Tdp1-/-;hTDP1 cells + 20 nM CPT, ATP luminescence, 48 h; Potency, µM (titrated, usually from 46.2 µM), most hits filed as inhibitors; note: nearly all actives have a fitted effect of over 55% in size
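Chicken DT40 Tdp1-/- cells complemented with human TDP1, 400 cells/well, exposed to compounds plus 20 nM camptothecin for at least 48 h at 37 C; viability read as ATP content by CellTiter-Glo luminescence.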
DT40 TDP1 no CPT: qHTS for Inhibitors of human tyrosyl-DNA phosphodiesterase 1 (TDP1): qHTS in cells in absence of CPT. 420,000 compounds, 15% hits. Potency, µM (series often up to 46.2 µM), actives largely listed as inhibitors. DT40 Tdp1-/- hTDP1 cells, no CPT, ATP luminescence, 48 h; note: nearly all actives have a fitted effect of over 55% in size
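Compound effects on proliferation are scored in DT40 Tdp1-/-;hTDP1 cells in the absence of CPT. ATP levels (CellTiter-Glo luminescence) are recorded after a ≥48 hr, 37 °C incubation.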
HT1080-NT tox: qHTS for induction of synthetic lethality in tumor cells producing 2HG: qHTS for the HT-1080-NT fibrosarcoma cell line; HT-1080-NT fibrosarcoma viability, CellTiter-Glo ATP luminescence, 48 h; Potency, µM (highest dose often 46.1 µM), usual class: cytotoxic; 360,000 compounds, 1.6% hits; AID 686970, 2013;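 note: NT is the 2HG producing partner of a matched IDH1 knockdown line; nearly all actives have a fitted effect of over 55% in size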
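Fibrosarcoma NT cells, 750 per well in 5% FBS RPMI, were exposed to compound for 48 hours. Viability: CellTiter-Glo luminescence.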
Each line names hits and unclear results; the compound was inactive in the other large screens. Calls come from the whole dose curve; as a rule, active = well fitted curve in the direction sought with a large enough effect; inconclusive = small, poorly fitted or top-dose-only effect, or another doubt; inactive = no such curve, though single readings can be large; an effect the other way counts as inactive or inconclusive.

CC1(C)CC(=O)C=C(c2ccc(-c3ccc(OC(F)(F)F)cc3)cc2)C1=O	HT1080 IDH1KD tx 21µM, TDP1 cell CPT 16µM, DT40 TDP1 no CPT 10µM, HT1080-NT tox inconclusive
COC(=O)c1ccc(C(=O)N2CCCCCC2(C)C(=O)NC(C)C)cc1 (stereo not drawn)	TDP1 cell CPT inconclusive
CCc1ccc2[nH]c(=O)c(CN(CCCN3CCOCC3)C(=O)Nc3ccccc3)cc2c1	HT1080 IDH1KD tx inconclusive, TDP1 cell CPT 23µM, DT40 TDP1 no CPT 21µM, HT1080-NT tox inconclusive
CC(=O)c1cccc(NC(=O)Cn2nc(C)n3cccc3c2=O)c1	DT40 TDP1 no CPT 16µM (no result: HT1080 IDH1KD tx, HT1080-NT tox)
COc1ccccc1CNC(=O)C(C)n1nc(C)n2c(cc3occc32)c1=O (stereo not drawn)	TDP1 cell CPT inconclusive
CCn1nnnc1SCC(=O)c1cc(OC)ccc1OC	none
S=c1sscc1-c1ccccc1	none
CCOC(=O)c1c(S(=O)(=O)NCc2ccc(C)o2)c(C)n(C)c1C	TDP1 cell CPT inconclusive
CCN1CCN(S(=O)(=O)c2ccc(OC)c(NC(=O)c3ccccc3F)c2)CC1	TDP1 cell CPT inconclusive, DT40 TDP1 no CPT inconclusive
CCN(CC)CCNC(=O)C1(O)c2cc(Br)ccc2NC(=O)N1c1ccccc1 (stereo not drawn)	none
CCOC(=O)c1sc(NC(=O)c2cccc(S(=O)(=O)N3CCc4ccccc43)c2)c(C#N)c1C	TGFb inhibitor inconclusive, HT1080 IDH1KD tx inconclusive, TDP1 cell CPT 5.8µM, DT40 TDP1 no CPT 2.9µM, HT1080-NT tox inconclusive
O=C(Nc1nccs1)C1CCCN(S(=O)(=O)c2cccc3cccnc23)C1 (stereo not drawn)	TDP1 cell CPT inconclusive, DT40 TDP1 no CPT 15µM
CCNc1ncc2nc(-c3ccc(F)cc3)c(=O)n(C[C@H]3CCCO3)c2n1	none (no result: TGFb inhibitor, HepG2 tox, HT1080 IDH1KD tx, HT1080-NT tox)
COc1cc(C2=NOC(C(=O)NCc3cccs3)C2)cc(OC)c1OC (stereo not drawn)	HT1080 IDH1KD tx 7.3µM, TDP1 cell CPT 2.3µM, DT40 TDP1 no CPT 1.6µM, HT1080-NT tox 5.8µM
O=C(c1ccco1)N1N=C(c2ccc(Cl)cc2)CC1c1ccco1 (stereo not drawn)	TDP1 cell CPT 18.4µM, DT40 TDP1 no CPT 9.2µM, HT1080-NT tox inconclusive
CC1CCc2c(sc3ncnc(SCC(=O)N(C)C4CCS(=O)(=O)C4)c23)C1 (stereo not drawn)	TDP1 cell CPT inconclusive, DT40 TDP1 no CPT 18µM
CN(C)S(=O)(=O)c1ccc(NC(=O)Cc2ccc(S(=O)(=O)N3CCOCC3)s2)cc1	none
CN(C)c1ccc(CC(=O)N2CCCCC2c2cc(C(=O)Nc3cccc4c3CCCC4)no2)cc1 (stereo not drawn)	TDP1 cell CPT 26µM, DT40 TDP1 no CPT inconclusive
N#C/C(=N\Nc1cc(Cl)cc(Cl)c1)c1nnc2n1CCCCC2	TGFb inhibitor inconclusive, TDP1 cell CPT inconclusive, DT40 TDP1 no CPT inconclusive
O=C(c1cc2sccc2n1Cc1ccccc1)N1CCN(c2nc3ccccc3s2)CC1	HT1080 IDH1KD tx 8.2µM, TDP1 cell CPT 15µM, DT40 TDP1 no CPT 15µM
Cc1[nH]c2ccc(C(=O)NC3CCC(C)CC3)cc2c1C (stereo not drawn)	TDP1 cell CPT inconclusive, DT40 TDP1 no CPT 12µM
CCOC(=O)Cn1c(=O)oc2cc(S(=O)(=O)N3CCN(C(=O)c4ccco4)CC3)ccc21	none
CCN(CC)S(=O)(=O)c1cccc(NC(=O)CCNC(=O)NC23CC4CC(CC(C4)C2)C3)c1	TGFb inhibitor inconclusive, TDP1 cell CPT inconclusive, DT40 TDP1 no CPT inconclusive
